# Sampled rows, rich in hits. Any-hit rate of the full collection: about 9.2%.
# ELG1 genotox: inducers of genotoxicity in HEK293T ELG1-luciferase cells. HEK293T ELG1-luciferase reporter, luminescence, 16 h. Potency, µM (titrated, usually from 46 µM), without a hit: top-dose activity change, positive = activation, hits mostly activators. hit rate 1.3% among 330,000; also: % of control where 0% means no effect; nearly all actives have a fitted effect of over 60% in size
#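 DMSO vehicle served as control against compound-treated ELG1-luciferase HEK293T cells; exposure lasted 16 hr at 37 °C and 5% CO2, followed by ONE-Glo luminescence detection after 30 min.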
# Rab9 promoter act: activators of Rab9 promoter; Huh7 Rab9 promoter-luciferase reporter, luminescence, 24 h; Potency, µM (series often up to 9.22 µM), for the others: top-dose activation, negative = inhibition, hits mostly activators; hit rate 2.8% among 320,000; AID 485297; also: % of control where 0% means no effect; nearly all actives have a fitted effect of over 60% in size
#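 Huh7 cells stably carrying a Rab9 promoter-luciferase reporter, 1500 cells per well in OP-MEM I with 10% FBS, treated with compound 24 hours at 37C. Luciferase activity read by luminescence after 10 minutes with Amplite reagent.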
# SMN2 splice enh: enhancers of SMN2 splice variant expression | HEK293 SMN2-luciferase splicing reporter, luminescence, 30-36 h | Potency, µM (titrated, usually from 46.1 µM), without a hit: at the top dose activity change, positive = activation, usual class: activators | AID 1458 | hit rate 2.8% among 210,000; also: % of control where 0% means no effect; nearly all actives have a fitted effect of over 55% in size
#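 HEK293 cells carry an SMN2 minigene-luciferase reporter in which exon 7 inclusion puts luciferase in frame. Cells were seeded at 2000 cells/well, attached for 10-12 hours, then exposed to compounds for 30-36 hours at 37C before ONE-Glo luminescence.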
# ELG1 repair inh: blocks ELG1-dependent DNA repair in HEK293T cells; HEK293T ELG1-luciferase reporter, luminescence, 16 h; DNA damage induced by 5-fluorouridine; hit rate 2.3% among 330,000; AID 504467; Potency, µM (doses to about 46.1 µM), inactives show top-dose activity change, negative = inhibition, usual class: inhibitors; also: % is scaled to controls: 0 for no effect and ±100 for the full control effect; nearly all actives have a fitted effect of over 55% in size
#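 DMSO vehicle served as the neutral condition. Each well held 2,000 cells given 5-fluorouridine plus compound; after 16 hr at 37 °C/5% CO2, ONE-Glo was added and luciferase measured 30 min later.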
# NPC1 promoter act: NPC1 promoter activation; Huh7 NPC1 promoter luciferase reporter, 24 h; Potency, µM (series often up to 9.22 µM), without a hit: at the top dose activation, hits mostly activators; hit rate 2.4% among 320,000; AID 485313; also: % of control where 0% means no effect; nearly all actives have a fitted effect of over 60% in size
#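 Huh7 cells stably carrying NPC1 promoter–luciferase, plated in Opti-MEM with 10% FBS for 2 h, were exposed to compound in DMSO for 24 h at 37 °C; luciferase reagent was added for 10 min and luminescence read.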
# FLuc counter: inhibits or activates purified firefly luciferase, miR-21 counter-screen. P08659. purified FLuc, Km substrates, luminescence inhibition. Potency, µM (series often up to 57.5 µM), for the others: top-dose activity change, negative = inhibition, hits mostly inhibitors. hit rate 6.9% among 360,000;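 also: plate controls were vehicle for no effect and reference inhibitor for full effect; nearly all actives have a fitted effect of over 55% in size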
# Target sequence (P08659 whole entry, looked up): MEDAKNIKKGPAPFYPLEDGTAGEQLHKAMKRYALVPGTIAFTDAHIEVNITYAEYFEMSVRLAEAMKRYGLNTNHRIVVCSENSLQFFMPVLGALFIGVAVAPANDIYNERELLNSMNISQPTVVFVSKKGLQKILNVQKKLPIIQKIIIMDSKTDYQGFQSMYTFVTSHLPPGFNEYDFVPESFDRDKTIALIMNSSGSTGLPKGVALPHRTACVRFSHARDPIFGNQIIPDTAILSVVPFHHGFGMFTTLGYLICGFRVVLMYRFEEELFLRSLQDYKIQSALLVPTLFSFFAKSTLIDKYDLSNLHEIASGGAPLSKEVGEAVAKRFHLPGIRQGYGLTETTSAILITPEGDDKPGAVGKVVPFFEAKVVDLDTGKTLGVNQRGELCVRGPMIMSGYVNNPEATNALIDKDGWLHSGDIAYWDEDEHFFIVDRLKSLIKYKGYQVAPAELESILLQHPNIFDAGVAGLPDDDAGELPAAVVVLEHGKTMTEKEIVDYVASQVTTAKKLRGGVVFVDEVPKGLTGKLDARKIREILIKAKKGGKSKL
#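 Purified P. pyralis luciferase (10nM final) with 10uM D-luciferin and 10uM ATP (Km levels) in 50mM Tris acetate pH 7.5, 10mM Mg acetate, 0.01% Tween-20, 0.05% BSA; qHTS 6-point titration, ~60 µM downward; luminescence read.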
# The depositor's hits bear a star; ? = inconclusive; · = no result shown; [ ] = remark or other dose. Calls follow the shape of the dose curve; as a rule, active = well fitted curve in the direction sought with a large enough effect; inconclusive = small, poorly fitted or top-dose-only effect, or another doubt; inactive = no such curve, though single readings can be large; an effect the other way counts as inactive or inconclusive. Potency is read from the fitted curve at half-maximal effect.
SMILES,ELG1 genotox,Rab9 promoter act,SMN2 splice enh,ELG1 repair inh,NPC1 promoter act,FLuc counter
C=CCn1c(SCC(=O)NC2CCS(=O)(=O)C2)nnc1-c1ccc(Cl)cc1 (stereo not drawn),-5.1%,-2.7%,·,8.4%,1.3%,-2.0%
Cc1ccc(/C=N\Nc2nc3ccc(Cl)cc3[nH]2)o1,7.7%,4.47µM*,?,?,2.51µM*,8.49µM*
COc1ccc(Nc2cc(C(=O)N3CCc4ccccc4C3)c3ccccc3n2)c(OC)c1,-19.2%,-1.5%,-9.5%,20.6µM*,-0.6%,15.1µM*
O=S(=O)(c1ccccc1)N1CCC(O)(CSc2ccccc2)CC1,-7.0%,-10.7%,-64.9%,8.2µM*,-14.0%,-4.5%
Cc1ccc(-n2nnnc2SCn2nnc3ccccc3c2=O)cc1,16.4µM*,3.55µM*,4.9%,?,?,13.5µM*
COc1ccc(C(C)=O)c(Oc2ccc(S(=O)(=O)N3CCOCC3)cn2)c1,-0.6%,1.1%,·,-9.8%,-1.5%,6.3%
Cc1ccc(-c2csc(NC(=O)C3=COCCO3)n2)cc1,?,2.82µM*,14.1µM*,?,?,15.1µM*
Cc1ccc(-c2nnc(Nc3ccc(C(=O)N(C)C)cc3)c3ccccc23)cc1S(=O)(=O)NC(C)(C)CO,2.5%,15.4%,·,7.9%,5.4%,21.3µM*
COc1ccc(C(=O)Nc2ccncc2)cc1[N+](=O)[O-],-2.2%,-0.8%,·,12.8%,2.8%,2.4%
CCOc1ccc(NC(=O)c2ccc(-c3ccccc3)s2)cc1,·,·,2.5%,·,·,-6.8%
COc1ccc(CNCCc2ccc(Cl)cc2)cc1OCc1ccccc1,-12.4%,-14.3%,-54.1%,14.6µM*,-4.7%,2.5%
CCOc1ccc(-n2nc3ccc(NC(=O)CC)cc3n2)cc1,16.5%,?,·,?,?,2.69µM*
COc1ccc([C@H]2C(C#N)=C([S-])N[C@](C)(O)[C@@H]2[n+]2ccccc2)cc1,1.5%,-4.5%,·,4.1%,-1.5%,-0.2%
Cc1cccc(N2CCN(C(=O)CNC(=O)Cc3ccccc3)CC2)c1C,-3.9%,·,·,?,·,·
O=C(COc1ccc(C(=S)N2CCOCC2)cc1)Nc1ccccc1C(F)(F)F,-0.4%,-7.3%,·,-3.9%,-5.2%,-0.5%
Cc1cc(C)cc(NC(=O)c2ncn(-c3ccccc3)n2)c1,·,·,11.2µM*,·,·,?
CC(=O)N1CCN(CC(=O)Nc2c(Cl)ccc(C)c2Cl)CC1,-2.3%,8.9%,-0.7%,-8.8%,-6.0%,-0.8%
CC(C)(C)c1ccc(C(=O)Nc2cc(-c3nc4ccccc4o3)ccc2Cl)cc1,·,·,-3.6%,·,·,0.2%
COc1ccccc1NC(=O)C1CCN(S(=O)(=O)c2ccc3c(c2)NC(=O)C(C)S3)CC1 (stereo not drawn),-6.1%,-4.1%,·,-0.1%,-3.3%,-0.4%
Cc1ccc(/C=N/NC(=O)c2ccccn2)s1,?,0.501µM*,3.98µM*,?,1.26µM*,?
CCn1cc(C(=O)NCc2ccc(C)cc2)c(=O)c2cc(S(=O)(=O)N(C)C)ccc21,-0.9%,0.9%[1.84 µM],·,20.6µM*,-3.8%,-1.4%
NC(=O)/C(=C/c1ccc2c(c1)OCO2)NC(=O)c1ccco1,0.5%,-5.7%,-7.3%,-1.2%,0.4%,5.0%
O=C(CSc1ccc(Cl)cc1)N1CCOCC1,9.8%,25.1%,6.3%,?,2.1%,3.3%[2.3 µM]
Cc1ccc(CCNS(=O)(=O)c2cc3c(cc2Cl)NC(=O)CO3)cc1,-1.3%,12.9%,·,-16.5%,-4.3%,1.6%
CCOC(=O)CCCCCC(=O)Nc1ccc2c(c1)CC(=O)N([C@H](C)CO)C[C@@H](C)[C@H](CN(C)Cc1ccc3c(c1)OCO3)O2,-0.9%,·,·,5.0%,·,·
SMILES,ELG1 genotox,Rab9 promoter act,SMN2 splice enh,ELG1 repair inh,NPC1 promoter act,FLuc counter
CCN1C(=C2C(=O)c3ccccc3C2=O)C=Cc2ccccc21,?,8.8%,-1.9%,17.3%,9.6%,?
COc1cccc(C(=O)Nc2nnc(SCC(=O)Nc3ccc(NC(C)=O)cc3)s2)c1,?,3.55µM*,·,?,2.82µM*,0.477µM*
CCOC(=O)c1cc(-c2ccccc2)nn1Cc1cc(CC)no1,?,?,·,?,21.3%,?
N/C(=N\OC(=O)Cc1cccs1)c1ccccc1,?,27.3%,-3.8%,?,?,15.1µM*
Cc1cccc(NC(=O)Nc2ccc(Cl)c(Cl)c2)n1,?,?,·,?,?,2.39µM*
N#CC1CC(c2ccccc2)Nc2cc(Cl)ccc2N1 (stereo not drawn),14.9%,25.8%,·,?,14.6%,10.7µM*
O=C(Nc1ccccc1OC(=O)c1ccc(Cl)cc1)c1ccc(Cl)cc1,16.4%,3.16µM*,31.2%,?,?,-10.4%
N/C(=N\OC(=O)Cc1ccc(-c2ccccc2)cc1)c1ccccn1,?,5.0%,-32.7%,?,17.5%,?
O=C(O)c1ccc(N/N=C/c2ccc3nccnc3c2)cc1,?,-37.8%,·,?,-31.9%,0.379µM*
COc1cc(NC(=O)COC(=O)c2[nH]c(C)c(C(C)=O)c2C)cc(OC)c1,-2.0%,·,·,7.3µM*,·,·
CCOC(=O)CCc1c(C)c2ccc(OCC)c(C)c2oc1=O,10.4%,-8.2%,-6.2%,?,1.5%,12µM*
COc1ccc(CNC(=O)Nc2ccc(OC)cc2)cc1,14.6%,-3.7%,29.5%,13.5%,-0.6%,-1.7%
COc1ccc(CN2C(=O)c3ccccc3C(/C=N\OCc3ccc(C)cc3)C2=O)cc1 (stereo not drawn),-6.6%,2.6%,-19.2%,10.3%,5.3%,16.9µM*
Cc1noc(C(=O)Nc2cccc(O)c2)c1Cl,16.6%,26.3%,·,?,3.5%,?
COc1ccc(C2C(C(N)=O)=C(C)Nc3nc(-c4cccc(Cl)c4)nn32)cc1OC (stereo not drawn),?,0.4%,17.8µM*,2.0%,6.8%,-1.1%
O=C(/C=C/c1ccccc1)OCN1C(=O)c2ccccc2C1=O,0.0%,0.1%[1.84 µM],·,0.6%,-4.3%,3.7%
NC(=O)c1ccccc1NC(=O)CN1CCN(Cc2ccc(Cl)cc2Cl)CC1,-6.5%,-6.0%,·,10.3µM*,-9.6%,2.3%
CN1CCN(C(=O)c2ccc(COc3ccc(C(C)(C)C)cc3)o2)CC1,6.1%,?,?,?,?,8.49µM*
CCOc1ccc(N/C=C/C(=O)c2ccc(OC)cc2)c([N+](=O)[O-])c1,?,1.12µM*,-24.9%,?,0.398µM*,0.849µM*
CCCCCCN,·,·,-0.7%,·,·,·
Cc1ccc(/C=C2\SC(=S)N(CCCC(=O)Nc3ccccn3)C2=O)cc1,-6.5%,-18.7%,-62.4%,?,-27.2%,13.5µM*
O=C(/C=C/c1ccc(S(=O)(=O)N2CCOCC2)cc1)N1CCN(c2ccccc2)CC1,-8.9%,-11.0%,-13.1%,?,-18.5%,-2.1%
Cc1cccc(NC(=O)COC(=O)c2cccc3c2C(=O)c2ccccc2C3=O)c1C,-2.6%,-3.8%,-33.7%,20.6µM*,-0.2%,0.8%
